Assay [1] in a line: qHTS assay for small molecules that induce genotoxicity in human embryonic kidney cells expressing luciferase-tagged ATAD5 (AID 651632). Note: % is set by controls: 0 for no effect and ±100 for the full control effect; nearly all actives have a fitted effect of over 15% in size. The gist of the method: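 Luminescent reporter readout, HEK293T ATAD5-luc line: 16 hr drug exposure (37C, 5% CO2) followed by Amplite, 30 min RT.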
In general terms: In qHTS, concentration-response curves come from the screen itself.

The nature of assay [2]: qHTS assay for small molecule agonists of the p53 signaling pathway - cell viability (AID 651633; calls by dose curve; note: nearly all actives have a fitted effect of over 30% in size; note: potency is the fitted concentration of half-maximal effect). The procedure, abridged:
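Viability counter-read: CellTiter-Glo luminescence (30 min, room temperature) in the same p53RE-bla plates. These plates had been exposed to compounds for 16 h at 37 C.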

Assay [3] in a line: qHTS assay for small molecules that induce genotoxicity in human embryonic kidney cells expressing luciferase-tagged ATAD5 - cell viability (AID 651634; calls by dose curve; note: nearly all actives have a fitted effect of over 25% in size; note: potency is the fitted concentration of half-maximal effect). The procedure, abridged: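 Viability read: CellTiter-Fluor fluorescence, 30 min at 37C. Cells: HEK293T, luciferase-tagged ATAD5. Exposure: 15.5 hr, 37C, 5% CO2, compound or DMSO vehicle.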
The nature of assay [4]: qHTS assay for small molecule disruptors of the mitochondrial membrane potential - cell viability (AID 720634; calls by dose curve; note: nearly all actives have a fitted effect of over 20% in size; note: potency is the fitted concentration of half-maximal effect). The gist of the method:
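HepG2, 1 hr compound, 37 C. ATP luminescence via CellTiter-Glo, 30 min RT, same well as m-MPI.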

Assay [5] is described as follows: qHTS assay for small molecule disruptors of the mitochondrial membrane potential (AID 720635). Note: potency is the fitted concentration of half-maximal effect. The procedure, abridged:
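Mitochondrial membrane potential tracked with Mito-MPS dye, red aggregates (ex 540/em 590 nm) against green monomers (ex 490/em 535 nm). Compound treatment 1 hr at 37C, dye 30 min in HepG2.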

Assay [6] in a line: qHTS assay to test for compound auto fluorescence at 590 nm (red) in HepG2 cells (AID 720674). Note: % is set by controls: 0 for no effect and ±100 for the full control effect. The procedure, abridged:
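Red autofluorescence (Ex/Em 540/590 nm, Rose Bengal sodium equivalents) was measured in HepG2 cells, 2,000 per well in MEM plus 10% FBS, plated overnight at 37 C. Readings were taken 1 hr after adding 23 nL compound or DMSO, at 37 C and 5% CO2.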

The nature of assay [7]: qHTS assay to test for compound auto fluorescence at 535 nm (green) in HepG2 cells (AID 720675). For fluorescence, % of fluorescein control: % is set by controls: 0 for no effect and ±100 for the full control effect. Note: potency is the fitted concentration of half-maximal effect.
Assay [8] can be described thus: qHTS assay to test for compound auto fluorescence at 460 nm (blue) in HEK293 cells (AID 720678). Note: % is set by controls: 0 for no effect and ±100 for the full control effect. The gist of the method:
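Measured: blue fluorescence (Ex 405/Em 460 nm) of compound-treated HEK293 cells, incubated overnight at 37C with 5% CO2 and scaled to triamterene equivalents.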

Assay [9] in a line: qHTS assay to test for compound auto fluorescence at 590 nm (red) in HEK293 cells (AID 720679). Note: % is set by controls: 0 for no effect and ±100 for the full control effect. The procedure, abridged: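 Using HEK293 cells at 2,000 per well, the screen added 23 nL of each compound after cell attachment and incubated overnight (37C, 5% CO2). The plate reader then captured red-label fluorescence, Ex/Em 540/590nm.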
Assay [10] is described as follows: qHTS assay for small molecule agonists of the p53 signaling pathway (AID 651631; calls by dose curve; note: potency is the fitted concentration of half-maximal effect; nearly all actives have a fitted effect of over 15% in size). The procedure, abridged: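 We treat p53RE-bla HCT-116 cells with compounds for 16 h at 37 °C, add LiveBLAzer B/G FRET substrate for 2 h at room temperature, and measure fluorescence intensity.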

Values joined by “and” are separate entries in the source; they are usually repeats but may differ in a detail not shown here. Identical values can stand only once. Unmarked numbers belong to inactive results. Records with an inconclusive call do not appear. Active and inactive are the calls of the source. Unless noted, calls come from the whole dose curve; as a rule, active = well fitted curve in the direction sought with a large enough effect in the repeat runs; inconclusive = weak or mixed curves; inactive = no such curve, though single readings can be large; an effect the other way counts as inactive or inconclusive.

Take `O=c1cccccc1O`: the Potency entry in assay [1], in [2], in assay [3], in assay [4], in [6] and in assay [7] was “inactive” in each case. Moreover, the Potency result in assay [8] and in assay [9] was “inactive” in each case. Moreover, in assay [5], the Potency was 3.93 µM (active).

With `CCC(C)Nc1ccc(NC(C)CC)cc1` (configuration not stated), the Potency result in assay [1], in assay [3], in [6], in assay [7], in assay [8] and in assay [9] was “inactive” in each case. Further, the Potency was 14 µM (active) in [2], 44.1 µM (active) in assay [4] and 8.8 µM (active) in assay [5].

For `CCCCCCCCCCCCCCCCCC[N+](C)(C)Cc1ccccc1`, the Potency result in assay [1], in assay [6], in assay [7], in [8] and in assay [9] was “inactive” each time. For the same compound, the Potency in [2] was 24.6 µM (active); in assay [3], 55 µM (active); in assay [4], 69.2 µM (active); in assay [5], 15.5 µM (active).

As for `Oc1cc2ccccc2c2ccccc12`, the Potency result in assay [1], in [6], in [7], in assay [8] and in assay [9] was “inactive” each time. The Potency is 6.11 µM (active) in [2], 17.2 µM (active) in assay [3], 19.3 µM (active) in [4] and 0.969 µM (active) in assay [5].

Consider `C[n+]1cc2c3c(ccc2c2ccc4cc5c(cc4c21)OCO5)OCO3`, for which the Potency result in [1], in assay [6], in [7], in assay [8] and in [9] was “inactive” in each case. The Potency was 1.5 µM (active) in assay [2], 11.9 µM (active) in assay [3], 11.9 µM (active) in [4] and 8.41 µM (active) in assay [5].

On to `Cc1cc(O)c(C(C)(C)C)cc1Sc1cc(C(C)(C)C)c(O)cc1C`, for which the Potency result in assay [1], in assay [6], in [7], in assay [8] and in assay [9] was “inactive” each time. Also, the Potency in assay [2] is 13.7 µM (active); in [3], 54.4 µM (active); in [4], 61 µM (active); in assay [5] it was 0.768 µM (active).

As for `CCCCCCCCCCC=O`, the Potency result in assay [1], in [2], in assay [3], in assay [4], in [5] and in [6] was “inactive” in each case. For the same compound, the Potency entry in [7], in [8] and in assay [9] was “inactive” each time.

For `N#CSc1ccc(N)c([N+](=O)[O-])c1`, the Potency entry in [1], in assay [2], in [4], in assay [6], in assay [7] and in assay [8] was “inactive” each time. In addition, the Potency result in assay [9] is “inactive”. The Potency in [3] and in [5] was 61.5 µM (active) each time.

`CC(C)OC(=O)c1cc2c(OCC(O)CNC(C)(C)C)cccc2[nH]1` (configuration not stated): the Potency result in [1], in assay [2], in assay [3], in assay [4], in assay [5] and in assay [6] was “inactive” in each case. Besides, the Potency entry in assay [7], in assay [8] and in [9] was “inactive” each time.

As for `CCCCCCCC[N+](CCCCCCCC)(CCCCCCCC)CCCCCCCC`, the Potency result in assay [1], in [6], in assay [7], in assay [8] and in assay [9] was “inactive” throughout. In addition, the Potency in assay [2] was 13.7 µM (active); in assay [3], 30.6 µM (active); in assay [4], 27.3 µM (active); in assay [5], 0.0768 µM (active).

Take `Cc1cc(O)c(Cl)c(C)c1Cl`: the Potency result in [1], in assay [6], in assay [7], in assay [8] and in [9] was “inactive” in each case. The Potency in assay [2] is 68.6 µM (active); in assay [3], 61.1 µM (active); in assay [4], 54.5 µM (active); in [5] it was 1.93 µM (active).

With `CCCCCCCC[P+](CCCCCCCC)(CCCCCCCC)CCCCCCCC`, the Potency entry in [1], in [6], in assay [7], in assay [8] and in assay [9] was “inactive” in each case. Moreover, the Potency was 12.1 µM (active) in assay [2], 13.6 µM (active) in assay [3], 21.6 µM (active) in [4] and 0.0963 µM (active) in assay [5].

In the case of `Cc1cc(C2CCCCC2)n(O)c(=O)c1`, the Potency in [10] was 8.04 µM (active); in assay [5] it was 3.2 µM (active). In addition, the Potency entry in [2], in assay [3] and in assay [4] was “inactive” throughout. In addition, the fluorescence, relative to Rose Bengal in assay [6] is 0.33% [at 18.6 µM]. Moreover, the fluorescence, % of fluorescein control in assay [7] is -0.0302% [at 18.6 µM]. For the same compound, the fluorescence, % of triamterene in assay [8] is -0.0951% [at 18.6 µM]. Further, the fluorescence, % of fluorescent control in [9] is -0.0357% [at 18.6 µM].

For the compound `CC1=C(C(=O)OC(C)C)C(c2cccc([N+](=O)[O-])c2)C(C(=O)OC2CN(C(c3ccccc3)c3ccccc3)C2)=C(N)N1` (configuration not stated), the Potency result in assay [1], in assay [6], in assay [7], in assay [8] and in assay [9] was “inactive” in each case. The Potency in [2] was 7.5 µM (active); in [3], 18.8 µM (active); in assay [4], 7.5 µM (active); in [5] it was 1.19 µM (active).

As to `O=C1C=CC(=O)N1c1ccc(Cc2ccc(N3C(=O)C=CC3=O)cc2)cc1`, the Potency in [10] is 13.7 µM (active); in [2], 10.9 µM (active); in assay [3], 15.4 µM (active); in [4] it was 7.7 µM (active); in assay [5] it was 6.86 µM (active). Besides, the Potency result in assay [6], in assay [7], in [8] and in assay [9] was “inactive” in each case.

In the case of `Cc1cc(O)c(C(C)(C)C)cc1C(C)(C)C`, the Potency result in assay [1], in [6], in assay [7], in [8] and in [9] was “inactive” each time. The Potency is 9.69 µM (active) in assay [2], 15.4 µM (active) in [3], 15.4 µM (active) in [4] and 0.969 µM (active) in [5].

Take `CCCCCCCCOC(=O)c1ccc(O)cc1`: the Potency result in [1], in assay [2], in assay [3], in assay [6], in assay [7] and in [8] was “inactive” in each case. For the same compound, the Potency entry in assay [9] is “inactive”. Further, the Potency in assay [4] is 24.3 µM (active); in assay [5], 17.2 µM (active).

With `N=C1C=CC(=C(c2ccc(N)cc2)c2ccc(N)cc2)C=C1`, the values for the Potency in [10] and in assay [5] were 68.6 µM (active) and 0.0611 µM (active), respectively. In addition, the Potency entry in assay [1], in assay [6], in [7], in assay [8] and in [9] was “inactive” throughout.

Turning to `CCCC(=O)OC[C@@H](OC(=O)CCC)[C@@H](OC(=O)CCC)[C@H](Cn1c2nc(=O)[nH]c(=O)c-2nc2cc(C)c(C)cc21)OC(=O)CCC`, the Potency result in assay [1], in [2], in assay [3], in assay [4], in assay [6] and in assay [8] was “inactive” each time. In [9], the Potency result is “inactive”. Besides, the figures for the Potency in assay [5] and in assay [7] were 6.99 µM (active) and 8.91 µM (active), respectively.

For `CCCCc1oc2ccc(NS(C)(=O)=O)cc2c1C(=O)c1ccc(OCCCN(CCCC)CCCC)cc1`, the Potency result in assay [1], in assay [6], in assay [7], in assay [8] and in assay [9] was “inactive” in each case. Besides, the Potency in assay [2] is 29.8 µM (active); in [3] it was 26.6 µM (active); in [4] it was 29.8 µM (active); in [5], 9.44 µM (active).

Take `O=C(c1ccc(O)cc1O)c1ccc(O)cc1O`: the Potency entry in [1], in assay [2], in assay [3], in assay [4], in [6] and in [7] was “inactive” in each case. Also, the Potency entry in [8] and in assay [9] was “inactive” each time. In [5], the Potency is 12.2 µM (active) and 7.7 µM (active).

The values above are taken from PubChem BioAssay (Tox21).
